# According to ChEMBL document CHEMBL3988442, “University of Dundee, Small-Polar-MMV Screening Library” (2021):
# The whole screen tested about 48,000 compounds, of which about 13,000 (27%) showed an effect of 50% or more. This is one part of the list.
# System: Wolbachia pipientis
# Experiment: Anti-Wolbachia Cell-Based Screen
# Format: functional
# Design: scale not given: in the data most compounds retested in dose-response had high values
# Conditions: 5 µM
row,SMILES,Percent Effect
1,OC(COCc1ccccc1)CSc1nnc2ccccn12 (centres undefined),-5.176%
2,COCCC(=O)NCc1ccc(-c2ccccc2C(=O)O)nc1,88.43%
3,Cc1nn(C)c(Cl)c1S(=O)(=O)N(CC(N)=O)CC(C)C,-2.815%
4,Cc1cccc(OC(C)C(=O)NCC2(N(C)C)CCCC2)c1 (centres undefined),4.772%
5,COCC(=O)N1CCc2[nH]c(=O)ccc2C1,-6.404%
6,CCN1CC2(CC1=O)CN(Cc1cccs1)CCN(C(=O)C(C)C)C2 (centres undefined),9.795%
7,Cc1cn2nc(N3CCCC3C(=O)N3CCOCC3)sc2n1 (centres undefined),-18.11%
8,Cc1ncsc1CNC(=O)N1CCN(Cc2ccccc2)CC1C (centres undefined),-7.787%
9,Cc1ccc(-c2cnnc(NCC3CCOCC3)n2)o1,-4.072%
10,O=C(O)C(F)(F)F.O=C(O)C(F)(F)F.O=C(O)c1cc2c(nc1-c1ccoc1)CCN(Cc1ccco1)CC2,4.884%
11,Cc1ncsc1CNc1cc(N2CCCC2CO)ncn1 (centres undefined),92.3%
12,Cc1nc(C)n(C2CCCN(C(=O)c3cn4cccnc4n3)C2)n1 (centres undefined),114.3%
13,CC(Cc1cncs1)Nc1ncnc2cccc(F)c12 (centres undefined),-13.2%
14,CN1CC2(CCN(C(=O)Cn3ncc4ccccc4c3=O)CC2)OC1=O,95.4%
15,CC(CCN(C)C)NC(=O)c1cccc(C(F)(F)F)c1F (centres undefined),5.139%
16,Cc1cnn(C2CCCN(C(=O)c3cccc4c3OCO4)C2)c1 (centres undefined),104.2%
17,CN(C)Cc1ccc(NC(=O)c2nccn3ccnc23)cc1,4.692%
18,CS(=O)(=O)CCSCc1ccc(Br)c(F)c1,-8.514%
19,Cn1cc(N2CCN(c3ccc(C#N)cc3F)CC2=O)cn1,-27.57%
20,O=C(Nc1ccc(-c2cnc(NCCO)nc2)cc1)[C@@H]1CCCCN1,129.4%
21,Cc1cc(N(C)C)nc(C2COCCN2Cc2nccn2C)n1 (centres undefined),106.8%
22,O=C(CCN1CCCC1)N1CC[C@@H](c2ccc3ccccc3c2)[C@H](O)C1,-4.226%
23,Cc1noc(C2CCCN(C(=O)c3ccc(Br)o3)C2)n1 (centres undefined),-1.818%
24,CSc1nnc(CC2CCN(C(=O)COc3cccnc3)CC2)n1C,8.261%
25,CC(C)(C)OCC1CN(CC2CC2)S(=O)(=O)c2cnccc2O1 (centres undefined),96.42%
26,CC(Cc1ccco1)NS(=O)(=O)N1CCCCCC1 (centres undefined),-8.82%
27,COc1cccc(C(=O)N(C)Cc2ncc(C)c(OC)c2C)c1OC,-3.642%
28,CCn1nc2c(cc1=O)CN(Cc1nc(-c3ccsc3)no1)CC2,-2.212%
29,CCN1CCN(c2ccc(F)cc2C(C)NCc2ccnn2C)CC1 (centres undefined),-1.019%
